Assay results from PubChem BioAssay.
Activity calls are given as the source filed them.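 How the source made its calls, unless noted: active means inhibition of the reporter signal at or above 50%; inactive means inhibition below 50%.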

Experiment: inhibitors of Sendai virus-induced IRF3 signaling, primary screen, TLR/RLR signaling modifier project, cell-based, Sendai virus stimulus, luciferase, 10K MLSCN set (AID 602276;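 active means inhibition at or above 50% at 10 µM; inactive means inhibition below 50%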;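 further: firefly luciferase from ISG56 promoter only with Renilla not read in this screen; 0% = Sendai virus plus DMSO and 100% = medium plus DMSO without virus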)
Conditions: HEK293 RL24 IRF3 luciferase reporter, at 10 µM, active compounds read high

Row | SMILES | inhibition
1 | COC(=O)C(NC(C)=O)(Nc1ccccn1)C(F)(F)F (stereo not drawn) | 12.5% (inactive)
2 | CCOC(=O)c1ccc2nc(NC(NC(C)=O)(C(=O)OC)C(F)(F)F)sc2c1 (stereo not drawn) | 133% (active)
3 | Cc1nc2sc(C#N)c(N)c2c2c1CCCC2 | -2.92% (inactive)
4 | COCc1cc(=O)[nH]c(Nc2nc3ccccc3o2)n1 | -29.5% (inactive)
5 | Cc1c(O)c(CN2CCCCC2)cc2c3c(c(=O)oc12)CCC3 | 12.6% (inactive)
6 | O=C(C1CC1(c1ccccc1)c1ccccc1)N1CCOCC1 (stereo not drawn) | 18.5% (inactive)
7 | Cn1c(=O)[nH]c(=O)c2c1nc(N(CCO)Cc1ccccc1)n2Cc1ccccc1Cl | 16.5% (inactive)
8 | CC1(C)CNC(=O)c2sc(N3CCOCC3)nc2C1 | 17.2% (inactive)
9 | CCOC(=O)CNC(=O)Nc1ccccc1C(=O)OC | 10.2% (inactive)
10 | CC(=O)C1=C(O)C(=O)N(c2ccc(C(=O)O)cc2)C1c1ccccc1 (stereo not drawn) | 16.8% (inactive)
11 | Cn1c(=O)n(Cc2ccccc2)c(=O)c2c1nc(NCC1CCCO1)n2Cc1ccccc1 (stereo not drawn) | -5.28% (inactive)
12 | c1ccc(CN2CCN(c3ncnc4c3[nH]c3ccccc34)CC2)cc1 | 1.57% (inactive)
13 | Cc1nnc2n(-c3ccccc3)c(=O)c3c4c(sc3n12)CCCC4 | -14.4% (inactive)
14 | COc1ccc2c(c1)n([O-])c1c([n+]2=O)CCC1 | -10.3% (inactive)
15 | Cc1cc2c(c(=O)o1)C(Cc1ccccc1)C(C#N)=C(N)O2 (stereo not drawn) | 13.9% (inactive)
16 | c1ccc2c(c1)[nH]c1c(N3CCC4(CC3)OCCO4)ncnc12 | 2.08% (inactive)
17 | CCOC(=O)c1ccc(N=Cc2nc(-c3ccccc3)oc2OC(C)=O)cc1 | 4.63% (inactive)
18 | CCN1CCc2c(C#N)c(N3CCCCC3)nc(NCc3ccccc3)c2C1 | 14.7% (inactive)
19 | Cc1cc(C)n(C(=O)CNC(=O)C2COc3ccccc3O2)n1 (stereo not drawn) | 15.9% (inactive)
20 | CCCCOc1ccccc1C(=O)NCCCC(=O)O | 12.9% (inactive)

Row | SMILES | inhibition
21 | OCCNc1ncnc2c1c(-c1ccccc1)c(-c1ccccc1)n2Cc1ccco1 | 12.3% (inactive)
22 | COc1ccc(CCn2c(=N)c(C#N)cc3c(=O)n4ccccc4nc32)cc1 | 13.2% (inactive)
23 | Cc1nc2ccccc2cc1O | 17.5% (inactive)
24 | COC(=O)CNC(=O)c1c(C)cc(=O)oc1C | 5.18% (inactive)
25 | Cc1c(NC(=O)c2ccc(=O)oc2)c(=O)n(-c2ccccc2)n1C | 22.3% (inactive)
26 | Cc1ccc(C(=O)/C=C/Nc2cccc(O)c2)cc1 | 5.62% (inactive)
27 | CCn1nc(NC(=O)c2cccnc2)c2cc3ccccc3nc21 | 10.7% (inactive)
28 | Cc1ccc(/C=N/n2nnnc2N)o1 | -2.49% (inactive)
29 | Cc1ccc2[nH]c3c(N4CCOCC4)ncnc3c2c1 | -15.5% (inactive)
30 | O=C(Nc1ccccn1)NC(C(F)(F)F)C(F)(F)F | 0.13% (inactive)
31 | CC(=O)c1c(OCC(=O)O)ccc2c(C)cc(=O)oc12 | 16.9% (inactive)
32 | O=C(NC1CCS(=O)(=O)C1)c1c(NC(=O)C2COc3ccccc3O2)sc2c1CCCC2 (stereo not drawn) | 17.1% (inactive)
33 | Cc1cc(O)c(C(C)C)cc1N=C1CSC(=O)N1 | 13% (inactive)
34 | O=C1C2ON(c3ccccc3)C(c3cccnc3)C2C(=O)N1c1ccccc1 (stereo not drawn) | -8.41% (inactive)
35 | COc1ccccc1N=Cc1nc(-c2ccccc2)oc1OC(C)=O | 18.8% (inactive)
36 | Fc1ccc(-c2cnc[nH]2)cc1 | -22.9% (inactive)
37 | Nn1c(SCC(=O)Nc2ccc3c(c2)OCCO3)nnc1C(F)(F)F | 12.4% (inactive)
38 | CN(C)/C=C1\N=C(c2ccc(Cl)cc2Cl)OC1=O | -61.9% (inactive)
39 | CCOc1ccccc1N1CCN(c2nc3ccccc3nc2C(C#N)C(=O)OC)CC1 (stereo not drawn) | 10.2% (inactive)

Experiment: inhibitors of poly I:C-induced TLR3 signaling, primary screen, cell-based, poly I:C stimulus, luciferase, 10K MLSCN set (AID 602277)
Conditions: HEK293-TLR3 RL24 IRF3 luciferase reporter, at 10 µM, active compounds read high

Row | SMILES | inhibition
40 | COC(=O)C(NC(C)=O)(Nc1ccccn1)C(F)(F)F (stereo not drawn) | 20.1% (inactive)
41 | CCOC(=O)c1ccc2nc(NC(NC(C)=O)(C(=O)OC)C(F)(F)F)sc2c1 (stereo not drawn) | 99% (active)
42 | Cc1nc2sc(C#N)c(N)c2c2c1CCCC2 | -41.1% (inactive)
43 | COCc1cc(=O)[nH]c(Nc2nc3ccccc3o2)n1 | -80.2% (inactive)
44 | Cc1c(O)c(CN2CCCCC2)cc2c3c(c(=O)oc12)CCC3 | 14.9% (inactive)
45 | O=C(C1CC1(c1ccccc1)c1ccccc1)N1CCOCC1 (stereo not drawn) | 22.6% (inactive)
46 | Cn1c(=O)[nH]c(=O)c2c1nc(N(CCO)Cc1ccccc1)n2Cc1ccccc1Cl | 28.7% (inactive)
47 | CC1(C)CNC(=O)c2sc(N3CCOCC3)nc2C1 | 15.4% (inactive)
48 | CCOC(=O)CNC(=O)Nc1ccccc1C(=O)OC | 18.3% (inactive)
49 | CC(=O)C1=C(O)C(=O)N(c2ccc(C(=O)O)cc2)C1c1ccccc1 (stereo not drawn) | 17.1% (inactive)
50 | Cn1c(=O)n(Cc2ccccc2)c(=O)c2c1nc(NCC1CCCO1)n2Cc1ccccc1 (stereo not drawn) | -6.2% (inactive)
51 | c1ccc(CN2CCN(c3ncnc4c3[nH]c3ccccc34)CC2)cc1 | -46.7% (inactive)
52 | Cc1nnc2n(-c3ccccc3)c(=O)c3c4c(sc3n12)CCCC4 | -35.5% (inactive)
53 | COc1ccc2c(c1)n([O-])c1c([n+]2=O)CCC1 | 99.2% (active)
54 | Cc1cc2c(c(=O)o1)C(Cc1ccccc1)C(C#N)=C(N)O2 (stereo not drawn) | 19% (inactive)
55 | c1ccc2c(c1)[nH]c1c(N3CCC4(CC3)OCCO4)ncnc12 | -40% (inactive)
56 | CCOC(=O)c1ccc(N=Cc2nc(-c3ccccc3)oc2OC(C)=O)cc1 | 11.1% (inactive)
57 | CCN1CCc2c(C#N)c(N3CCCCC3)nc(NCc3ccccc3)c2C1 | 31.2% (inactive)
58 | Cc1cc(C)n(C(=O)CNC(=O)C2COc3ccccc3O2)n1 (stereo not drawn) | 20.1% (inactive)
59 | CCCCOc1ccccc1C(=O)NCCCC(=O)O | 17.2% (inactive)

Row | SMILES | inhibition
60 | OCCNc1ncnc2c1c(-c1ccccc1)c(-c1ccccc1)n2Cc1ccco1 | -0.125% (inactive)
61 | COc1ccc(CCn2c(=N)c(C#N)cc3c(=O)n4ccccc4nc32)cc1 | 2.91% (inactive)
62 | Cc1nc2ccccc2cc1O | 27.8% (inactive)
63 | COC(=O)CNC(=O)c1c(C)cc(=O)oc1C | 12% (inactive)
64 | Cc1c(NC(=O)c2ccc(=O)oc2)c(=O)n(-c2ccccc2)n1C | 24.4% (inactive)
65 | Cc1ccc(C(=O)/C=C/Nc2cccc(O)c2)cc1 | -32.3% (inactive)
66 | CCn1nc(NC(=O)c2cccnc2)c2cc3ccccc3nc21 | -6.02% (inactive)
67 | Cc1ccc(/C=N/n2nnnc2N)o1 | 3.55% (inactive)
68 | Cc1ccc2[nH]c3c(N4CCOCC4)ncnc3c2c1 | -85.9% (inactive)
69 | O=C(Nc1ccccn1)NC(C(F)(F)F)C(F)(F)F | 5.13% (inactive)
70 | CC(=O)c1c(OCC(=O)O)ccc2c(C)cc(=O)oc12 | 17.3% (inactive)
71 | O=C(NC1CCS(=O)(=O)C1)c1c(NC(=O)C2COc3ccccc3O2)sc2c1CCCC2 (stereo not drawn) | 14.6% (inactive)
72 | Cc1cc(O)c(C(C)C)cc1N=C1CSC(=O)N1 | 19.6% (inactive)
73 | O=C1C2ON(c3ccccc3)C(c3cccnc3)C2C(=O)N1c1ccccc1 (stereo not drawn) | -21.8% (inactive)
74 | COc1ccccc1N=Cc1nc(-c2ccccc2)oc1OC(C)=O | 40.5% (inactive)
75 | Fc1ccc(-c2cnc[nH]2)cc1 | -37.6% (inactive)
76 | Nn1c(SCC(=O)Nc2ccc3c(c2)OCCO3)nnc1C(F)(F)F | 21.3% (inactive)
77 | CN(C)/C=C1\N=C(c2ccc(Cl)cc2Cl)OC1=O | -177% (inactive)
78 | CCOc1ccccc1N1CCN(c2nc3ccccc3nc2C(C#N)C(=O)OC)CC1 (stereo not drawn) | 16.1% (inactive)
